Measured values taken from PubChem BioAssay (EPA / NIEHS).
Active and inactive are the calls of the source. The calls were made as follows: active = hit-call score of the fitted dose curve at least 0.9, where 1 is the maximum; inactive = score below 0.9.

Target: Transcriptional activator Myb (Homo sapiens) (UniProt P10242)
Test: ATG_Myb_CIS: Attagene CIS-FACTORIAL HepG2 Assay for human Myeloblastosis (Myb) Proto-Oncogene Transcription Factor (AID 2282986)
Settings: HepG2 Attagene CIS-FACTORIAL Myb reporter transcription; actives raise or lower the signal
Summary of the method: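 Endogenous transcription factor activity at a Myb-responsive cis element is reported in human liver HepG2 cells after 24 h chemical treatment. Reporter mRNA is detected by RT-PCR and capillary electrophoresis fluorescence, with DMSO as baseline.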

Sequence of Transcriptional activator Myb (Homo sapiens) (P10242 whole entry, looked up): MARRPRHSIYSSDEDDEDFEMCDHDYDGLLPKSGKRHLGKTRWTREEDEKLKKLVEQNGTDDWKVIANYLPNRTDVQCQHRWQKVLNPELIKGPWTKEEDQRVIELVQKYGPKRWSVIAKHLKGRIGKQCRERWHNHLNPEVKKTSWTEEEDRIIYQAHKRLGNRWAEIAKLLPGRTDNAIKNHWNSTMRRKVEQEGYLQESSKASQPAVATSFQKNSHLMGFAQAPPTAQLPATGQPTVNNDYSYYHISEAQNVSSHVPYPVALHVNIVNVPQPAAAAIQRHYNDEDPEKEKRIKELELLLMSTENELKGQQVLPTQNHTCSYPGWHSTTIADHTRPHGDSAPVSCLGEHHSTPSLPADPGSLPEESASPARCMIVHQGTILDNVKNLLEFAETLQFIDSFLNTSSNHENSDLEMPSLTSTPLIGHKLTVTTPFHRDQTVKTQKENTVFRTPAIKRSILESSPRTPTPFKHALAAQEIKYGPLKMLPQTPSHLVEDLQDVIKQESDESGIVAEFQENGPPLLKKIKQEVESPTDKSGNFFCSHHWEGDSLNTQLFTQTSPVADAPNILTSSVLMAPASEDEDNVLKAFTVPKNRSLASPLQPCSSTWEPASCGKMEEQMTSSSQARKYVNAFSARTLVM

| Compound | outcome | AC50 |
| --- | --- | --- |
| CCCCCCCCCCCC#N | inactive |  |
| O=C(NC(=O)c1c(F)cccc1F)Nc1ccc(Oc2ccc(C(F)(F)F)cc2Cl)cc1F | inactive |  |
| CC1CCCC1.[C-]#[O+].[C-]#[O+].[C-]#[O+].[Mn] | inactive |  |
| CCCCNP(N)(N)=S | inactive |  |
| CC(=O)C=Cc1ccccc1 |  | 128 µM (active) |
| CCC(=O)c1ccc(Cl)cc1 | inactive |  |
| Nc1ccccc1C(=O)Oc1ccc2ccccc2c1 |  | 162 µM (active) |
| C=CC(=O)OC | inactive |  |
| CC(C)CCCCCCCOC(=O)c1ccccc1C(=O)OCCCCCCCC(C)C | inactive |  |
| N#CCNCC#N | inactive |  |
| CN(C)N | inactive |  |
| CN1C[C@H](C(=O)N[C@]2(C)O[C@@]3(O)[C@@H]4CCCN4C(=O)[C@H](Cc4ccccc4)N3C2=O)C=C2c3cccc4[nH]cc(c34)C[C@H]21 | inactive |  |
| O=[N+]([O-])C=Cc1ccccc1 |  | 22.9 µM (active) |
| Nc1ccc(Cl)c(Cl)c1 | inactive |  |
| CCCCOP(=O)(O)OCCCC | inactive |  |
| O=C(O)CCl | inactive |  |
| CC(O)CN(CC(C)O)CC(C)O (stereo unspecified) | inactive |  |
| Nc1cc(Cl)cc(Cl)c1 | inactive |  |
| O=[N+]([O-])c1ccc(Cl)cc1 | inactive |  |
| Cc1ccc(C)c2ccccc12 | inactive |  |
| C=CCO | inactive |  |
| COC(=O)COc1ccc(Cl)cc1Cl | inactive |  |
| [CH3][Sn]([Cl])([Cl])[Cl] | inactive |  |
| CC(=O)c1cc2c(cc1C)C(C)(C)C(C)CC2(C)C (stereo unspecified) |  | 55.9 µM (active) |
| Nc1ccc(-c2ccc(N)c(N)c2)cc1N | inactive |  |
| c1cc(OCC2CO2)ccc1Cc1ccc(OCC2CO2)cc1 (stereo unspecified) | inactive |  |
